The source of these data is PubChem BioAssay.

A number with no mark means an inactive call. The source made the active and inactive calls. Rule as the data show it: active = inhibition above about 36%; inactive = the rest.

In the assay the test system is transactivating tegument protein VP16 (Human herpesvirus 1). The assay can be described thus: VP16 transactivation reporter inhibitors, counter-screen for SRC2 inhibitor project, cell-based, luminescence, single concentration (AID 652007). The conditions noted are these: cell-based VP16 transactivation luciferase reporter, at 8.9 µM, active compounds read high.
Consider `Cc1ccc(Nc2nc(-c3c(C)nc4ccccn34)cs2)cc1`, for which the inhibition is -16.9%.

Regarding `CC(C)[C@H](NC(=O)[C@@H]1Cc2ccccc2CN1)C(=O)Nc1ccc2c(c1)OCCO2`, the inhibition was -21%.

For `Cc1cc(=O)n2c3c(c4c(cc13)c(CN(C)C)cc(=O)n4C)OC2`, the inhibition is 2.33%.

Turning to `O=S(=O)(c1ccccc1)N1CCC(O)(CSc2ccc(F)cc2)CC1`, the inhibition is -1.83%.

As for `COc1ccc(CNn2c(-c3cccs3)nc3ccccc3c2=O)cc1OC`, the inhibition was -9.43%.

Turning to `CC(C)CCSc1nc(N)c(C#N)cc1C#N`, the inhibition is -75.7%.

In the case of `COc1ccc(CN2CCC(C(=O)Nc3ccc(Oc4ccccc4)nc3)CC2)cc1F`, the inhibition was 16.9%.

In the case of `O=c1ccn(Cc2ccc(F)cc2)c2ccnc(C(F)(F)F)c12`, the inhibition was 14.8%.

For `CN1Cc2sc(NC(=S)NC(=O)c3ccccc3)c(C#N)c2CC1(C)C`, the inhibition was 20.5%.

As to `Cc1cc(NC(=O)c2ccccc2)c(Cl)cc1N`, the inhibition was 25.4%.

`CC(C)(C)c1ccc(-c2n[nH]c(=S)n2C2CCCC2)cc1`: the inhibition was 1.72%.

With `O=C(C(O)c1ccc(Br)cc1)N1CCC(Nc2ccc3[nH]ncc3c2)CC1` (stereo not given), the inhibition was -4.16%.

For the compound `Cc1ccc2nc(-c3ccc4c(c3)OCCO4)cn2c1`, the inhibition is 58.9% (active).

In the case of `COc1ccc(OC)c(C2C(C#N)=C(N)Oc3c2c(C)nn3-c2cccc(Cl)c2)c1` (stereo not given), the inhibition is 3%.

Turning to `COc1ccc(-c2nnc(SCC(=O)Oc3ccc(C)cc3)o2)cc1`, the inhibition was -10%.

For the compound `O=C(NC1CCCC1)C(c1ccccc1)n1c(CSCCOc2ccccc2)nc2ccccc21` (stereo not given), the inhibition is 47.1% (active).

Turning to `Cc1cc(C)n(CCC(=O)N/N=C/c2c(O)ccc3ccccc23)n1`, the inhibition is 5.98%.

Turning to `CC(C)COc1ccc(C/C(N)=N/n2cnnc2)cc1`, the inhibition is 22.1%.

In the case of `N/C(=N\OC(=O)c1ccc(Cl)cc1Cl)c1ccccn1`, the inhibition was -75.5%.

As to `O=C(c1ccccc1Nc1ccc(SC(F)F)cc1)N1CCCCCC1`, the inhibition is 2.12%.

Consider `NC1=NC(=O)/C(=C\c2cccnc2)S1`, for which the inhibition was -14.6%.

As to `CCCCCC(=O)N1CC2(CC(c3cccc(NC(=O)COc4ccc(Cl)cc4)c3)=NO2)C[C@@H]1C(N)=O` (stereo not given in full), the inhibition was -7.91%.

In the case of `Cc1ccc(C(=O)O/N=C(\N)c2ccccn2)cc1C`, the inhibition is -29.9%.

For the compound `CCc1ccc(-c2nc(CSCC(=O)NC3CC3)c(C)o2)cc1`, the inhibition was 47.6% (active).

In the case of `COc1ccc(OC)c(-n2nnnc2SCC(=O)Nc2cc(C)ccc2OC)c1`, the inhibition is -22.1%.

As for `Cc1nc2cc(-c3ccccc3)nn2c(C)c1CCC(=O)NCc1ccco1`, the inhibition was -27.7%.

`CC(=O)N1CCCc2cc(S(=O)(=O)N3CCCC(C(=O)NCc4ccccc4Cl)C3)ccc21` (stereo not given): the inhibition is 24.9%.

With `COCCn1c(-c2ccc(Br)cc2)csc1=Nc1cccnc1`, the inhibition is 10.4%.

As for `CCc1ccc(/C=C2\SC(=S)N(CCCC(=O)Nc3cc(C)on3)C2=O)cc1`, the inhibition was 28.9%.

As to `O=C(/C=C/c1cccnc1)/C=C/c1cccnc1`, the inhibition was 77.1% (active).

For the compound `COc1ccc2c(c1)CCCN2C(=O)C1CCCN(S(=O)(=O)c2ccc(C(C)(C)C)cc2)C1` (stereo not given), the inhibition is -3.95%.

For `CCc1cccc(C)c1NC(=O)CSc1nnc(CCCOc2ccc(Cl)cc2Cl)n1C`, the inhibition is -13.2%.

As to `CCOC(=O)[C@]12CCCC=C1N(Cc1cccc3ccccc13)C(=O)[C@H](CC(=O)N1CCOCC1)C2`, the inhibition was -7.43%.

Regarding `Cn1nnnc1Sc1ncnc2scc(-c3ccsc3)c12`, the inhibition was 18.3%.

As to `CC1CN(C(=O)CCC(=O)N2CCN(c3cccc(C(F)(F)F)c3)CC2)c2ccccc2O1` (stereo not given), the inhibition was 15.6%.

As for `O=C(Cc1ccc(Cl)cc1)NCCc1cnc[nH]1`, the inhibition was -16.2%.

Take `O=C(O)c1ccccc1C=NN1CCCCCC1`: the inhibition was -9.35%.

Turning to `Cc1cccc(C(=O)N2CCC(Cc3ccccc3)CC2)c1[N+](=O)[O-]`, the inhibition was 14.4%.

In the case of `O=C(CSCCO)Nc1ccc(C23CC4CC(CC(C4)C2)C3)cc1`, the inhibition was -57.7%.

For the compound `O=C(CCCSc1nc2ccccc2s1)NC1=NCCS1`, the inhibition was 27.1%.
